Compound activity from PubChem BioAssay.
In the library only some 18% were active in any assay of this set; here they are far more common.
VDR inhibitor = inhibitors of human vitamin D receptor. AID 504847. VDR-SRC2-3 peptide fluorescence polarization, 2 h. P11473. Potency, µM, for the others: max response, negative = inhibition, actives largely listed as inhibitors. 0.93% of 400,000 active
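Fluorescence polarization assay of small-molecule disruption of VDR binding to coregulator peptide SRC2-3. Compounds and controls pin-transferred, then read after 2 h incubation at ambient room temperature.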
TDP1 block = TDP1 (human) enzyme inhibition; Q9NUW8; recombinant TDP1, AlphaScreen DNA substrate cleavage; Potency, µM (titrated, usually from 130 µM), for inactives: top-dose activity change, negative = inhibition, actives largely listed as inhibitors; 0.28% of 350,000 active; further: nearly all actives have a fitted effect of over 40% in size
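Recombinant human Tdp1 (E. coli-expressed, 1 nM final) preincubated with compounds 15 min at room temperature, then 5'-biotin/3'-phosphotyrosine-FITC DNA substrate (15 nM final) added for 5 min. AlphaScreen beads (10 ug/ml final) added 10 min; cleavage lowers signal.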
KAT2A inh = blocks human GCN5L2 histone acetyltransferase | AID 504327 | Q92830 | GCN5L2 HAT assay, ThioGlo1 CoA-SH fluorescence | 0.21% of 390,000 active | Potency, µM (doses to about 58.9 µM), inactives show at the top dose activity change, negative = inhibition, hits mostly inhibitors
Target sequence (Q92830 whole entry, looked up): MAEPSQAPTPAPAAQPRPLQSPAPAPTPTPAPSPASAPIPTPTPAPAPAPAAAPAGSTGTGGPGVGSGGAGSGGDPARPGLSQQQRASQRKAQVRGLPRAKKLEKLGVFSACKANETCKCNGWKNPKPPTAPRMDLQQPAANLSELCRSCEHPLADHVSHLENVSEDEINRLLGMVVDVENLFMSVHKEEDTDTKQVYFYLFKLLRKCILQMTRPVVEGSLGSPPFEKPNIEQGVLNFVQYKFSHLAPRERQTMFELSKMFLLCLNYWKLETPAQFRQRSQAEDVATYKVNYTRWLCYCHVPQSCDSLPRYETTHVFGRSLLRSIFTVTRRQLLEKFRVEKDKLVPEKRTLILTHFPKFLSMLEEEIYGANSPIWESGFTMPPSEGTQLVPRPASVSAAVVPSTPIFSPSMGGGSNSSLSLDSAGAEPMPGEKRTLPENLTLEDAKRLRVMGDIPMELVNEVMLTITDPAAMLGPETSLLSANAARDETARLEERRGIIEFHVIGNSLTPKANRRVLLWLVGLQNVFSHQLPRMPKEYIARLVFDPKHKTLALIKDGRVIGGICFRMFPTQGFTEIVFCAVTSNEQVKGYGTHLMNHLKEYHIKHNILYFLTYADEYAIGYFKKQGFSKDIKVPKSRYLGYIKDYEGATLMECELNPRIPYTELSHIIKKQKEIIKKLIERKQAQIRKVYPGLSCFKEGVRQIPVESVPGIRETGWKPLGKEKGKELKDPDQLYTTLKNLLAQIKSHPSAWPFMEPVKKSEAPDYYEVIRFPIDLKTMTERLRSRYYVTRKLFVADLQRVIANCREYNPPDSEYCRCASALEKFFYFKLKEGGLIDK
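Free CoA generated was detected with ThioGlo1 (50uM) fluorescence at Ex340nm/Em540nm, read immediately and after 20 min at room temperature. Enzyme, 20 nM in HEPES pH 7.5 buffer, saw compounds 15 min before adding 75uM H3(1-25) peptide and 70uM acetyl-CoA.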
PLK1 PBD inh = inhibitors of human PLK1 polo-box domain binding. P53350. Plk1 PBD binding of FITC phosphopeptide, fluorescence polarization. Potency, µM, without a hit: max response, negative = inhibition, hits mostly inhibitors. 2.8% of 360,000 active; further: series mostly up to about 57 µM; nearly all actives have a fitted effect of over 65% in size
TDP1 cell CPT = DT40-hTDP1 cell growth loss with CPT | chicken DT40 Tdp1-/-;hTDP1 cells + 20 nM CPT, ATP luminescence, 48 h | 12% of 420,000 active | Potency, µM (top dose mostly 46.2 µM), for inactives: at the highest dose activity change, negative = growth inhibition, actives largely listed as inhibitors; further: nearly all actives have a fitted effect of over 55% in size
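Cell growth measured by CellTiter-Glo luminescence after a minimum 48 h, 37 C compound exposure with 20 nM CPT in Tdp1-knockout DT40 cells stably expressing hTDP1, seeded 400/well; qHTS titration format.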
TDP1 cell noCPT = qHTS for Inhibitors of human tyrosyl-DNA phosphodiesterase 1 (TDP1): qHTS in cells in absence of CPT. DT40 Tdp1-/- hTDP1 cells, no CPT, ATP luminescence, 48 h. Potency, µM (highest dose often 46.2 µM), without a hit: at the top dose activity change, negative = growth inhibition, usual class: inhibitors. 15% of 420,000 active. AID 686978, 2013; further: nearly all actives have a fitted effect of over 55% in size
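Compound effects on proliferation are scored in DT40 Tdp1-/-;hTDP1 cells in the absence of CPT. ATP levels (CellTiter-Glo luminescence) are recorded after a ≥48 hr, 37 °C incubation.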
* = called active by the depositor; ? = inconclusive; / = no result given; [ ] = dose if it differs, or a comment. The call rests on the fitted dose curve; in most records, active means well fitted curve in the direction sought with a large enough effect; inconclusive means small, poorly fitted or top-dose-only effect, or another doubt; inactive means no such curve, though single readings can be large; an effect the other way counts as inactive or inconclusive. On the % scale 0 is the no-effect control and ±100 the full control effect; potency means the concentration at half of the fitted maximal effect.

SMILES	VDR inhibitor	TDP1 block	KAT2A inh	PLK1 PBD inh	TDP1 cell CPT	TDP1 cell noCPT
Cc1cc(C=C2C(=O)NC(=S)NC2=O)c(C)n1C1CCCC1	-20.6%	2.3%	-5.7%	?	14.6µM*	?
Cc1cc(OC(=O)c2cccs2)c2c3c(c(=O)oc2c1)CCCC3	-0.2%	2.7%	-2.5%	-6.6%	18.4µM*	5.17µM*
ClCCN(CCCl)c1ccc(C=Nc2ccc(/C=C/c3ccncc3)cc2)cc1	/	/	/	/	12.6µM*	12.6µM*
C=C1CCN([C@@H](CC(C)C)C(=O)Nc2ccc(OC)cc2)S(=O)(=O)c2ccccc21	-11.9%	/	/	5.9%	?	23.1µM*
Cc1ccc(-n2nc(C)cc2NC(=O)COc2cc(C)cc3oc(=O)c4c(c23)CCC4)cc1	9.2%	4.8%	-24.6%	-5.7%	?	29.1µM*
O=C(Nc1ccccc1)N1CC[C@@]2(CCCN(C(=O)Oc3ccccc3)C2)C1	-2.3%	/	1.1%	/	5.3%	-11.2%
O=C1NC(=O)C(Nc2ccc(Cl)c(Cl)c2)C(=O)N1	39.8µM*	/	/	-29.2%	11.4%	-2.5%
O=C1CC(N2CC=C(c3ccccc3)CC2)C(=O)N1c1ccc(F)cc1 (stereo not given)	-9.8%	7.6%	-10.1%	-29.0%	14.6µM*	18.4µM*
Cc1cccc(-n2nc(C)c3c2NC(=O)CSC3c2ccccc2Cl)c1 (stereo not given)	4.3%	5.7%	-3.0%	/	?	20.6µM*
O=C(Nc1ccc(Cl)c(Cl)c1)c1ccco1	1.7%	0.6%	-5.9%	-4.0%	5.5%	-25.0%
CC[C@@]1(O)C(=O)OCc2c1cc1n(c2=O)Cc2cc3c(N)cccc3nc2-1	-8.0%	?	-2.3%	-19.1%	0.164µM*	0.13µM*
CC(C)n1cnc2c(C(=O)N[C@H]3CN4CCC3CC4)cc(Cl)cc21	-23.3%	8.5%	1.6%	/	?	?
Cc1cc(O)c2c3c(c(=O)oc2c1)CCC(C)C3 (stereo not given)	-13.6%	2.9%	-6.2%	-14.8%	14.6µM*	11.6µM*
O=C1CSC(c2ccccc2Cl)c2cc(Cl)ccc2N1 (stereo not given)	?	14.6%	-20.7%	/	?	38.9µM*
CC(C)C(=O)NC(Oc1ccccc1Cl)C(Cl)(Cl)Cl (stereo not given)	14.7%	5.3%	-6.6%	?	-22.9%	-16.5%
Oc1ccc2c3c1O[C@H]1[C@@H](O)CC[C@]4(O)[C@H](C2)N(CC2CCC2)CC[C@@]314	-6.4%	2.2%[56.1 µM]	6.8%[21.4 µM]	/	/	/
Cc1ccccc1-n1nc(C)c2c1NC(=O)CSC2c1ccc(Cl)cc1 (stereo not given)	9.6%	5.7%	-2.5%	/	?	?
CC12CCC3C(=CCc4cc(O)ccc43)C1CCC2=O (stereo not given)	-18.6%	3.8%	3.5%	/	?	-33.5%
Cc1cc(OCC(=O)N2CCC(C(N)=O)CC2)c2c3c(c(=O)oc2c1)CCCC3	-7.8%	/	0.7%	-4.6%	23.1µM*	-26.8%
Cc1cc(OCC(=O)Nc2cc(C)nn2-c2ccccn2)c2c3c(c(=O)oc2c1)CCC3	/	1.1%	6.6%	/	/	/
O=C1NC(=S)NC(=O)C1Cc1ccccc1O	-0.8%	/	/	-1.3%	8.7%	8.1%
O=C1CC(N2CCC(n3c(=O)[nH]c4ccccc43)CC2)C(=O)N1c1ccc(F)cc1 (stereo not given)	-6.2%	-10.3%	-18.7%	-16.3%	-13.0%	-29.2%
Cc1cc(OC(=O)c2ccco2)c2c3c(c(=O)oc2c1)CCCC3	5.2%	3.0%	-8.1%	-0.9%	11.6µM*	10.3µM*
O=C(CSc1nc2ccccc2c(=O)n1-c1ccccc1)Nc1ccc2c(c1)CCC2	/	/	/	-6.9%	?	20.6µM*
CC1(C)C(=O)C=C[C@@]2(C)C1=C(O)C(=O)[C@@]1(C)C2CC[C@@]2(C)C(c3ccoc3)C[C@H]3O[C@@]321 (stereo not given in full)	7.94µM*	9.6%[56.1 µM]	-14.3%	/	11.6µM*	11.6µM*
SMILES	VDR inhibitor	TDP1 block	KAT2A inh	PLK1 PBD inh	TDP1 cell CPT	TDP1 cell noCPT
CCC[N+](=O)[O-]	/	5.4%	/	/	/	/
C[C@@]12CCC(OS(=O)(=O)O)C[C@@H]1CCC1C2CC[C@]2(C)C(=O)CCC12 (stereo not given in full)	-14.1%	3.6%	-2.7%	/	-1.9%	1.9%
COc1ccccc1CN1CCCC2(CCN(C(=O)Oc3ccccc3)CC2)C1	8.3%	/	-0.3%	/	9.1%	-18.2%
ClCCN(CCCl)c1ccc(C=Nc2ccncc2)cc1	/	/	/	/	?	11.2µM*
Cc1cc(OC(C)C(=O)NCc2ccncc2)c2c3c(c(=O)oc2c1)CCCC3 (stereo not given)	-4.7%	7.5%	-9.2%	-10.7%	23.1µM*	?
CNC1C2CN3CCC(O2)C13 (stereo not given)	/	11.1%[56.1 µM]	/	/	1.7%	-3.4%
CCOc1cc(C)cc2oc(=O)c3c(c12)CCCC3	-8.4%	/	-4.2%	0.2%	-0.3%	6.8%
C=CCBr	/	13.2%	/	/	/	/
O=C1NC(=S)NC(=O)C1Nc1ccc(Cl)cc1	?	/	/	2.99µM*	?	7.31µM*
COC(=O)[C@H]1[C@H](c2ccccc2)C(=O)[C@@]2(O)c3ccccc3O[C@@]12c1ccccc1	/	3.7%[21 µM]	/	/	/	/
O=C(O)C(Cc1cnc[nH]1)NS(=O)(=O)c1ccc(Cl)cc1 (stereo not given)	11.2%	5.7%	-1.1%	8.1%	-20.5%	-24.8%
Cc1cc(OC(C)C(=O)NCc2cccnc2)c2c3c(c(=O)oc2c1)CCC3 (stereo not given)	-6.7%	-19.2%	-2.5%	?	-9.3%	8.6%
NC(=NCc1ccc(Cl)cc1)SCCCc1cnc[nH]1	?	19.5%	-2.1%	/	21.1µM*	?
O=C(CSc1nc2ccccc2c(=O)n1-c1ccc(Cl)c(Cl)c1)Nc1ccc2c(c1)CCC2	/	/	/	-6.1%	?	?
O=C(NC(=O)c1c(F)cccc1F)Nc1cc(Cl)c(F)c(Cl)c1F	-20.3%	7.1%	2.1%	-7.4%	-8.9%	?
CCOC(=O)C1(c2ccccc2)CCN(CCC(=O)Nc2ccc(OC)cc2)CC1	/	/	/	-10.0%	?	?
O=C1CC(c2c(F)cccc2Cl)c2c(c3ccccc3oc2=O)O1 (stereo not given)	-3.2%	5.8%	1.9%	/	1.4%	2.2%
Cc1ccccc1-n1nc(C)c2c1NC(=O)CSC2c1ccc(N(C)C)cc1 (stereo not given)	10.4%	0.0%	-3.6%	/	?	18.4µM*
CCCN(CC#CCO)CCC	5.5%	2.4%	-2.5%	2.9%	-7.0%	-1.8%
CC[C@@H](C(N)=O)N1CCCC1=O	-0.6%	2.9%	-5.0%	/	/	/
